According to PubChem BioAssay (NCI):
This is part of a sample that, as a whole, favours compounds with a hit. Of some 83,000 tested, about 20% had one in any assay.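 Percent growth is the endpoint: 0 to 100 indicates growth inhibition (40 means 60% inhibition), 0 means no net growth, and negative values indicate cell death.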 Calls of active or inactive are those of the source. Rule for the calls: active = growth percent below 10; inactive = the rest.

test system: SN12C renal; assay: NCI-60 one-dose screen, 48 h (100 = growth as untreated, 0 = no growth, -100 = all killed); conditions: 10 µM unless noted

| SMILES | growth |
| --- | --- |
| O=C(/C=C/Nc1ccc2oc(=O)ccc2c1)c1cc2cc(Br)ccc2oc1=O | 102% (inactive) |
| CC1(c2cc3cc(Cl)ccc3oc2=O)NC(=O)c2c(/C=C/C(=O)OC3CC4CCC3(C)C4(C)C)cccc2N1 (stereo unspecified) | 58.5% (inactive) |
| COc1ccc(-c2ccnc(SCc3cc4ccccc4[nH]c3=O)n2)cc1OC | -37.6% (active) |
| CC12CC[C@@H]3[C@]4(C)COC(c5cn[nH]c5-c5cccc(Br)c5)O[C@@H]4CC[C@@]3(C)[C@@H]1CC(C1=CCOC1=O)O2 (stereo partly specified) | 43.3% (inactive) |
| O=C(c1ccc(OCCN2CCOCC2)cc1)C1[C@H](c2ccc(Cl)cc2)[C@@H](c2ccccc2)NC12C(=O)Nc1ccc(Br)cc12 (stereo partly specified) | -8.07% (active) |
| COc1ccc2c(c1)c(/C=N/Nc1ccc3ccccc3n1)cn2C | -71.7% (active) |
| CN(C)CCOc1ccc(C(=O)C2[C@H](c3ccc(Cl)cc3)[C@@H](c3ccccc3)NC23C(=O)Nc2ccc(Br)cc23)cc1 (stereo partly specified) | 7.21% (active) |
| O=c1[nH]c2ccc(Cl)cc2cc1CSc1nccc(-c2ccc(Cl)cc2)n1 | 39.9% (inactive) |
| COc1cccc(/C=C/c2nc3ccccc3c(=O)n2CC(=O)Nc2ccc(Cl)cc2)c1 | 39.2% (inactive) |
| CCCSc1nc(Nc2ccc(S(N)(=O)=O)cc2)c(C#N)c(-c2cc(OC)c(OC)c(OC)c2)n1 | 20.4% (inactive) |
| CC(/C=C1\SC(=S)N(CCCC(=O)NC(CC(C)C)C(=O)O)C1=O)=C\c1ccccc1 (stereo unspecified) | 90.2% (inactive) |
| COc1ccc(/C=C/c2nc3ccccc3c(=O)n2CC(=O)Nc2ccc(Cl)cc2)cc1 | 55.3% (inactive) |
| Cn1cc(-c2cc3nc(-c4cn(C)c5ncc(Br)cc45)cc(N)n3n2)c2cc(Cl)ccc21 | -87.9% (active) |
| Cn1cc(-c2cc(N)n3nc(-c4cn(C)c5ncccc45)cc3n2)c2cccnc21 | 90% (inactive) |
| Cc1ccc([C@H]2C(C(=O)c3ccc(Cl)cc3)C3(N[C@@H]2c2ccccc2)C(=O)Nc2ccc(Cl)cc23)cc1 (stereo partly specified) | -1.19% (active) |
| O=C(Cn1c(/C=C/c2ccccc2)nc2ccccc2c1=O)Nc1ccc(Cl)cc1 | 19.2% (inactive) |
| CC12CC[C@@H]3[C@]4(C)COC(c5cn[nH]c5-c5cccc(Cl)c5)O[C@@H]4CC[C@@]3(C)[C@@H]1CC(C1=CCOC1=O)O2 (stereo partly specified) | 47.9% (inactive) |
| CCCCSc1nc(Nc2ccc(S(N)(=O)=O)cc2)c(C#N)c(-c2cc(OC)c(OC)c(OC)c2)n1 | 23.1% (inactive) |
| CCOC(=O)/C=C/c1cccc2c1C(=O)NC(C)(c1cc3cc(Cl)ccc3oc1=O)N2 (stereo unspecified) | 31.5% (inactive) |
| O=C(c1ccc(OCCN2CCOCC2)cc1)C1[C@H](c2ccc(Cl)cc2)[C@@H](c2ccccc2)NC12C(=O)Nc1ccc(Cl)cc12 (stereo partly specified) | 13.5% (inactive) |
| CC(C)c1sc(NC(=O)c2cc(NC(=O)c3cc(NC(=O)c4nccn4C)cn3C)cn2C)nc1C(=O)NCCCN(C)C | 85.7% (inactive) |
| COc1c(F)ccc(C(=O)Nc2ccc3nc(NC(=O)C4CCCN(S(=O)(=O)c5ccc(Cl)cc5)C4)sc3c2)c1F (stereo unspecified) | 82% (inactive) |
| O=C(N1c2ccccc2Sc2ccccc21)n1ccc2cccnc21 | 81.1% (inactive) |
| Cn1cc(-c2cc(N)n3nc(-c4cn(C)c5ncc(Br)cc45)cc3n2)c2cc(Br)cnc21 | 12.4% (inactive) |
| CC1=C(C#N)C2=NNCC(c3ccccc3)=NN2C(c2ccccc2)=C1 | 105% (inactive) |
| C=C1CC[C@@H]2[C@]3(C)COC(c4cn[nH]c4-c4ccc(F)cc4)O[C@@H]3CC[C@@]2(C)[C@@H]1C/C=C1/C(=O)OCC1O (stereo partly specified) | -51.4% (active) |
